# In publication PMC7862700, “An all-to-all approach to the identification of sequence-specific readers for epigenetic DNA modifications on cytosine”:
# Tests used:
# Assay in all cases: DAPPL (digital affinity profiling via proximity ligation, sequencing); 10 mM Tris-HCl pH 7.5, 50 mM NaCl, 1 mM DTT, 4% glycerol, room temperature, 30 min; GST-TFs on glutathione beads, 16-mer random dsDNA library, 0.1% formaldehyde crosslink after washing; high values mean tight binding
# FLI1 = target: T1, FLI1 (Homo sapiens, UniProt Q01543 1-452); conditions: protein: recombinant; tags: N-terminal GST; dsDNA, one strand shown
# T1 sequence: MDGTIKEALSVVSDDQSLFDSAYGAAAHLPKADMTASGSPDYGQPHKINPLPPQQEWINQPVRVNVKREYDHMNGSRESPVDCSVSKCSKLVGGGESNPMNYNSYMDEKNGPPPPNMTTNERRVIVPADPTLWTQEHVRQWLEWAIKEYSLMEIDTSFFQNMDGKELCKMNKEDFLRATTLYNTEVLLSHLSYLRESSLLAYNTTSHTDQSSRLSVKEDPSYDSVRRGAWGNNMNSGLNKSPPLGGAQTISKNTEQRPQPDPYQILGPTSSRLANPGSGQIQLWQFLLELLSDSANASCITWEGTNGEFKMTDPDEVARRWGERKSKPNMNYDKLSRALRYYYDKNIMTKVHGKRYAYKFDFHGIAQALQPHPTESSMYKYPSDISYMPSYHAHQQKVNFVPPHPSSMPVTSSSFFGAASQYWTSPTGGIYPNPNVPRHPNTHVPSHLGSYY
# In short: (§1)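 Binding signal is each hexamer's read frequency for a factor divided by its frequency in the tag-only sample. The factors were GST-fused human transcription factors from yeast, captured on glutathione beads, DNA-barcoded and pooled with that sample. Pools were incubated with 200 nmole of a random double-stranded 16-mer DNA library in Tris/NaCl/DTT/glycerol buffer at room temperature for 30 min, then washed, crosslinked with 0.1% formaldehyde, proximity-ligated with BsaI/T4 ligase (1 h, 37 °C), PCR-amplified and sequenced on an Illumina NextSeq500.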
# ELK1 = target: T2, ELK1 (Homo sapiens, UniProt P19419 1-428); conditions: protein: recombinant; tags: N-terminal GST; dsDNA, one strand shown
# T2 sequence: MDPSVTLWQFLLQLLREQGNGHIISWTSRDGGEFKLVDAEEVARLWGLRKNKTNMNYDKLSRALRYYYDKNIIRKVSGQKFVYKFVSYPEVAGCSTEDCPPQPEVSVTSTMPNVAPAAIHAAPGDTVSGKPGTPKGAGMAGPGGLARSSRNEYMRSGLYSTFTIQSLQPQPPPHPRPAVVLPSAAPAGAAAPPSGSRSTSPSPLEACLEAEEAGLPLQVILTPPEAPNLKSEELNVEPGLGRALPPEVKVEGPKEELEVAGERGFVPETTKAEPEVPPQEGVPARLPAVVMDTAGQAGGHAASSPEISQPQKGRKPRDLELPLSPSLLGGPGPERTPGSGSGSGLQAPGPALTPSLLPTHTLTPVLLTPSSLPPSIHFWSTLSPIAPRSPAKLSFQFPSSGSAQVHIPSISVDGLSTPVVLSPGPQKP
# In short: as §1
# GABPA = target: T3, GABPA (Homo sapiens, UniProt Q06546 1-454); conditions: protein: recombinant; tags: N-terminal GST; dsDNA, one strand shown
# T3 sequence: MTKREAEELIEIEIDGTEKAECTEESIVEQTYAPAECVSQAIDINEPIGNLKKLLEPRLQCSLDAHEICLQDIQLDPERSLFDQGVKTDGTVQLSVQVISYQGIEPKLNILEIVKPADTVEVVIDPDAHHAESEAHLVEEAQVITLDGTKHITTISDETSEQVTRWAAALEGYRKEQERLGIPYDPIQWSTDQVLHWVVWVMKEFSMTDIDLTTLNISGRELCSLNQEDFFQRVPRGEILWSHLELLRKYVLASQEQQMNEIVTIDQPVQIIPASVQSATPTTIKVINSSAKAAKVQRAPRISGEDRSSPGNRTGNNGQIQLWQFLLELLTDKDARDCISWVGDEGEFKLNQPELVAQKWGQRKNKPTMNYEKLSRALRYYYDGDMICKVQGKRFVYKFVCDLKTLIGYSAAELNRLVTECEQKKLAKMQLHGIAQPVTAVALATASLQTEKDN
# In short: as §1
# ERG = target: T4, ERG (Homo sapiens, UniProt P11308 1-479); conditions: protein: recombinant; tags: N-terminal GST; dsDNA, one strand shown
# T4 sequence: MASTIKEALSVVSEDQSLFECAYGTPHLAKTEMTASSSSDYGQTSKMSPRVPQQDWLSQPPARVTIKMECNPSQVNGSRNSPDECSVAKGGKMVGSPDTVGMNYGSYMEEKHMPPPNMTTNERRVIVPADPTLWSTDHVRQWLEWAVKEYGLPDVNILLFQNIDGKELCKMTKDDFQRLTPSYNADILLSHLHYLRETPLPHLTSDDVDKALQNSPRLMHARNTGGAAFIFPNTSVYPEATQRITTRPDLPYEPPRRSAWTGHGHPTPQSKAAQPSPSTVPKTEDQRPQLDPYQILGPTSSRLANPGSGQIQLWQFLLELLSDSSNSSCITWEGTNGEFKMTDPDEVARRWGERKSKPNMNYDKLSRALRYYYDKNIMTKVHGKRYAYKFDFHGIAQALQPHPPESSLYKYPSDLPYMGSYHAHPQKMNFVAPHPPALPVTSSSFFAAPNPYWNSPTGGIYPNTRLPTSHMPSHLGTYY
# In short: as §1
# ELF1 = ELF1 (Homo sapiens, UniProt P32519 1-619); conditions: protein: recombinant; tags: N-terminal GST; dsDNA, one strand shown
# In short: as §1
# EHF = target: T5, EHF (Homo sapiens, UniProt Q9NZC4 1-300); conditions: protein: recombinant; tags: N-terminal GST; dsDNA, one strand shown
# T5 sequence: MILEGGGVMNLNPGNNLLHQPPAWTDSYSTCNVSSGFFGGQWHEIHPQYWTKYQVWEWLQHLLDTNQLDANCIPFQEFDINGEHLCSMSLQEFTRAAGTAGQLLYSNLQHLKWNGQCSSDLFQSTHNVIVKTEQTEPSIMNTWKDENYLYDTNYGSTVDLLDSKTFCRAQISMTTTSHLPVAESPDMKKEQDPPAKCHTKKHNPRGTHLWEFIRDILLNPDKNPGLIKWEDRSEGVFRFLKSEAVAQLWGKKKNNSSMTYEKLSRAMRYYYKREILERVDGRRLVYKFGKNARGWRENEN
# In short: as §1
# SPI1 = SPI1 (Homo sapiens, UniProt P17947 1-270); conditions: protein: recombinant; tags: N-terminal GST; dsDNA, one strand shown
# In short: as §1
# SPIB = SPIB (Homo sapiens, UniProt Q01892 1-262); conditions: protein: recombinant; tags: N-terminal GST; dsDNA, one strand shown
# In short: as §1
# ELK3 = target: T6, ELK3 (Homo sapiens, UniProt P41970 1-407); conditions: protein: recombinant; tags: N-terminal GST; dsDNA, one strand shown
# T6 sequence: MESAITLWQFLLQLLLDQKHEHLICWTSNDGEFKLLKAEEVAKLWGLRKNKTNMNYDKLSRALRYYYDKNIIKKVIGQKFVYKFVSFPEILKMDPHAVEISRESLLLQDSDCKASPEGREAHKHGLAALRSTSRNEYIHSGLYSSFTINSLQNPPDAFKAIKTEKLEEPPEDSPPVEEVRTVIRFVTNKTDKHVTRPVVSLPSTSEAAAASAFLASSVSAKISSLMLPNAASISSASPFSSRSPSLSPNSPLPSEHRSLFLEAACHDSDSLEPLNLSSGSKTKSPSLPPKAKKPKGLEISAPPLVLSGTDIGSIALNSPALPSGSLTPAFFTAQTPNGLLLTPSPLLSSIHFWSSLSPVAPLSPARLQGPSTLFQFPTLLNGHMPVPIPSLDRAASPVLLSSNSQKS
# In short: as §1
# FEV = target: T7, FEV (Homo sapiens, UniProt Q99581 1-238); conditions: protein: recombinant; tags: N-terminal GST; dsDNA, one strand shown
# T7 sequence: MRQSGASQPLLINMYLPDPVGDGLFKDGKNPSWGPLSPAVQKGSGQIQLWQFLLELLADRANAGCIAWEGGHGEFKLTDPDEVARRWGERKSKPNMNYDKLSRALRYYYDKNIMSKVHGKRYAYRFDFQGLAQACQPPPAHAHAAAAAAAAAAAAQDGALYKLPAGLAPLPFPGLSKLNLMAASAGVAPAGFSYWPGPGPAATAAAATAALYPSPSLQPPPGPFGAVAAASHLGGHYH
# In short: as §1
# ETV5 = ETV5 (Homo sapiens, UniProt P41161 1-510); conditions: protein: recombinant; tags: N-terminal GST; dsDNA, one strand shown
# In short: as §1
# HSF1 = HSF1 (Homo sapiens, UniProt Q00613 1-529); conditions: protein: recombinant; tags: N-terminal GST; chain copies: 3; dsDNA, one strand shown
# In short: as §1
# SPIC = target: T8, SPIC (Homo sapiens, UniProt Q8N5J4 1-248); conditions: protein: recombinant; tags: N-terminal GST; dsDNA, one strand shown
# T8 sequence: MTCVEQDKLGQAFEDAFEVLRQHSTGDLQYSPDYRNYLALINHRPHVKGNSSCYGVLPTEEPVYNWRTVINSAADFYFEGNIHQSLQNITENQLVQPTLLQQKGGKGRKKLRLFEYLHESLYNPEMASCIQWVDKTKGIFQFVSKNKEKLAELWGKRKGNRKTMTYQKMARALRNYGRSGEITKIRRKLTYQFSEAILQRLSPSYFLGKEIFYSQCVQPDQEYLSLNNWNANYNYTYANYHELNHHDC
# In short: as §1
# ELF4 = ELF4 (Homo sapiens, UniProt Q99607 1-663); conditions: protein: recombinant; tags: N-terminal GST; dsDNA, one strand shown
# In short: as §1
# ELK4 = target: T9, ELK4 (Homo sapiens, UniProt P28324-2 1-405); conditions: protein: recombinant; tags: N-terminal GST; dsDNA, one strand shown
# T9 sequence: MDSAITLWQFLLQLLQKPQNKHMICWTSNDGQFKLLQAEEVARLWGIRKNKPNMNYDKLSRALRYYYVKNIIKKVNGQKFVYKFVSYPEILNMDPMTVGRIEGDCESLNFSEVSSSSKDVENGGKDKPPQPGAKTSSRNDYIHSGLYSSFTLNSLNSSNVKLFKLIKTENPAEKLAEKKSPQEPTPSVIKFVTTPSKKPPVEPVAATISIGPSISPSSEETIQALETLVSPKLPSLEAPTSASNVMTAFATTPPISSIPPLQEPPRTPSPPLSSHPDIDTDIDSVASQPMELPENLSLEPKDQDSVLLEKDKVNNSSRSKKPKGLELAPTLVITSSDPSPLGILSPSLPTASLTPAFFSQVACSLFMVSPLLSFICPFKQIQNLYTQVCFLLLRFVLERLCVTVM
# In short: as §1
# ETV2 = target: T10, ETV2 (Homo sapiens, UniProt O00321 1-342); conditions: protein: recombinant; tags: N-terminal GST; dsDNA, one strand shown
# T10 sequence: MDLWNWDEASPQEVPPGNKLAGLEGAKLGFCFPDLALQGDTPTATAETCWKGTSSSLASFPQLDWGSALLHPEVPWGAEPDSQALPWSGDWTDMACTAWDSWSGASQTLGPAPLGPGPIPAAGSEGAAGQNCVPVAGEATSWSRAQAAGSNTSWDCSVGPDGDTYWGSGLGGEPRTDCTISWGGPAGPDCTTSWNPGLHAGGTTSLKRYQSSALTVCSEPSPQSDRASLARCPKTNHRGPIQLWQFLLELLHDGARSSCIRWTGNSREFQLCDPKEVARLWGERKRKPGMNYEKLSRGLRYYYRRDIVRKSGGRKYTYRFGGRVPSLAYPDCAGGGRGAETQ
# In short: as §1
# ELF3 = target: T11, ELF3 (Homo sapiens, UniProt P78545 1-371); conditions: protein: recombinant; tags: N-terminal GST; dsDNA, one strand shown
# T11 sequence: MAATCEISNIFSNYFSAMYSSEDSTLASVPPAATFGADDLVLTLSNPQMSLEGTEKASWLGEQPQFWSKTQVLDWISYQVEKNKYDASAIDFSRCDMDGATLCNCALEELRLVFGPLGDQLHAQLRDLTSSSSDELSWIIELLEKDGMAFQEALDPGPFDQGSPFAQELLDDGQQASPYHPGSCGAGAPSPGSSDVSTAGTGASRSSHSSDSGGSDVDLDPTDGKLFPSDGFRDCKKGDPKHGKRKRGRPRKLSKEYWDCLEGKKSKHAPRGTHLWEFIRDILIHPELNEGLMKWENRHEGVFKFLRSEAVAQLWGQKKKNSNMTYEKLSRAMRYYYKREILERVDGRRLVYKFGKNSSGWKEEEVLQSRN
# In short: as §1
# CRX = CRX (Homo sapiens, UniProt O43186 1-299); conditions: protein: recombinant; tags: N-terminal GST; dsDNA, one strand shown
# In short: as §1
# ETV1 = ETV1 (Homo sapiens, UniProt P50549 1-477); conditions: protein: recombinant; tags: N-terminal GST; dsDNA, one strand shown
# In short: as §1
# Sequence of ETV5 (P41161 whole entry): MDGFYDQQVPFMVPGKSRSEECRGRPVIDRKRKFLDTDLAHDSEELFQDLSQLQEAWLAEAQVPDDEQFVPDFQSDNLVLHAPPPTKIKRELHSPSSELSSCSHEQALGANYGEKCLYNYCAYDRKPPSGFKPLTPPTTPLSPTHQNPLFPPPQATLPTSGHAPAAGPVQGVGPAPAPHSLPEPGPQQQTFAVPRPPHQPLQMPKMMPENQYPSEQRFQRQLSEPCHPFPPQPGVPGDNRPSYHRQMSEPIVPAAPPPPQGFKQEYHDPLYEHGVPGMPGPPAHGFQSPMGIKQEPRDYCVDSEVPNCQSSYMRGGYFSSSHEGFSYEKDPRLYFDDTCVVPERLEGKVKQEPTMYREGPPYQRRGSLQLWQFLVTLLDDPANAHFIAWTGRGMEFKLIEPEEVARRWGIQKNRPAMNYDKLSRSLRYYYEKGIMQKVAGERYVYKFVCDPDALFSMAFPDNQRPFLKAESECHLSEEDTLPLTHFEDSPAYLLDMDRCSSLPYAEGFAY
# Sequence of ELF4 (Q99607 whole entry): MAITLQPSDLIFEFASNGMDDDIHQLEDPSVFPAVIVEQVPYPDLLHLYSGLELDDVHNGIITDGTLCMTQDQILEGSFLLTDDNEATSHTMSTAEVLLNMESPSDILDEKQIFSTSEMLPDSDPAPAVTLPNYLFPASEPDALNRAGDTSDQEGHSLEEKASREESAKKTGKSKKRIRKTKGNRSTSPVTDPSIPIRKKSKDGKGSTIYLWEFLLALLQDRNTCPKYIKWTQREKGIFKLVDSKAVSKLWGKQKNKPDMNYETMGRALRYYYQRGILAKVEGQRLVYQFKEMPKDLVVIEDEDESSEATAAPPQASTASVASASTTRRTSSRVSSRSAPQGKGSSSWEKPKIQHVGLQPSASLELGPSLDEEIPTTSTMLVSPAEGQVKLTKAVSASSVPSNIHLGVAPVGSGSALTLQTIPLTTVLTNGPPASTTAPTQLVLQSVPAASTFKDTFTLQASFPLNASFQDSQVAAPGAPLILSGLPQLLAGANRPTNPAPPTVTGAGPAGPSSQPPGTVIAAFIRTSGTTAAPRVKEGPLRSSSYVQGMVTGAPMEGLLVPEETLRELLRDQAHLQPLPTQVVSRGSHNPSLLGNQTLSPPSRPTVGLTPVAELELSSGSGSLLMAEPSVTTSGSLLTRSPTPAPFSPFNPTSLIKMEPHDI
# Sequence of CRX (O43186 whole entry): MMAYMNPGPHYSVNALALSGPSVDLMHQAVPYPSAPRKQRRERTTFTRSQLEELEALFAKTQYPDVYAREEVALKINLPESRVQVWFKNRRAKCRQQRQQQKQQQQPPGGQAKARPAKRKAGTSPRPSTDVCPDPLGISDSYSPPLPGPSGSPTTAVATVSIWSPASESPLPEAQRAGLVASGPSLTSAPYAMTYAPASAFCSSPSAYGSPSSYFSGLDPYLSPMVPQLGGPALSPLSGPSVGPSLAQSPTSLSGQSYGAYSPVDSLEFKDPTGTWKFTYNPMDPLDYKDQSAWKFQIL
# Sequence of HSF1 (Q00613 whole entry): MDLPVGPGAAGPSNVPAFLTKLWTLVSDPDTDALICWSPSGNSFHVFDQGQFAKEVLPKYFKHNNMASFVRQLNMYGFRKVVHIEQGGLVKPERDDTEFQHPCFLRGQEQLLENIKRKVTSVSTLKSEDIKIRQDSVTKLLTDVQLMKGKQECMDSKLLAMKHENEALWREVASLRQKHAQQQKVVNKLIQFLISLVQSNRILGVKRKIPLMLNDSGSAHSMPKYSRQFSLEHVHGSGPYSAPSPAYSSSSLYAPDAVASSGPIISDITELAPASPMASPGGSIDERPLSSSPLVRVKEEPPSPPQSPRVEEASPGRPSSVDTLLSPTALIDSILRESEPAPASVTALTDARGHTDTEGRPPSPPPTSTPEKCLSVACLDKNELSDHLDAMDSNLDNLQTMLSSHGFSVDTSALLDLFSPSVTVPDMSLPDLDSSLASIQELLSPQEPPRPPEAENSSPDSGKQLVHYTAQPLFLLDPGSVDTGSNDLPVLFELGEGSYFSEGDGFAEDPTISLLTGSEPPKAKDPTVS
# Sequence of ETV1 (P50549 whole entry): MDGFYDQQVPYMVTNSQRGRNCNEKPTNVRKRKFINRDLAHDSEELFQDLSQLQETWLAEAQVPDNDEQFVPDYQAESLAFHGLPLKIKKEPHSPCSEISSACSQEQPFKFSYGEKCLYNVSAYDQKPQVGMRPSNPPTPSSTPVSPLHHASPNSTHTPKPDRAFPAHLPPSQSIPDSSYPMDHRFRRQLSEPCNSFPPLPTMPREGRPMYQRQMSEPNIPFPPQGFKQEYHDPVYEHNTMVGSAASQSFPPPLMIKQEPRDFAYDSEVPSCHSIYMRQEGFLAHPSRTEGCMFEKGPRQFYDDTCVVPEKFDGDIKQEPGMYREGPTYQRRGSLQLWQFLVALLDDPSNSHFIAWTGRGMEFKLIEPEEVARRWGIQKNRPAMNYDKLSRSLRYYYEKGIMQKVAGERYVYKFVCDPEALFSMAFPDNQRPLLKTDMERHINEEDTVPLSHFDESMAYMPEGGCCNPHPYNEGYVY
# Sequence of SPIB (Q01892 whole entry): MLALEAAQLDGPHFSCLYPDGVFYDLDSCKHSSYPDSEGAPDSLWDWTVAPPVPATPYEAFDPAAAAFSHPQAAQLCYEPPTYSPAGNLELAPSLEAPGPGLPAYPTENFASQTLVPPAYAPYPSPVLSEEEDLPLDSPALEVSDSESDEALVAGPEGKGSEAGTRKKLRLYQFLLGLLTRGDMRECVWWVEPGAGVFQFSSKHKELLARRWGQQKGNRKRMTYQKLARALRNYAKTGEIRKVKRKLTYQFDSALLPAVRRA
# Sequence of ELF1 (P32519 whole entry): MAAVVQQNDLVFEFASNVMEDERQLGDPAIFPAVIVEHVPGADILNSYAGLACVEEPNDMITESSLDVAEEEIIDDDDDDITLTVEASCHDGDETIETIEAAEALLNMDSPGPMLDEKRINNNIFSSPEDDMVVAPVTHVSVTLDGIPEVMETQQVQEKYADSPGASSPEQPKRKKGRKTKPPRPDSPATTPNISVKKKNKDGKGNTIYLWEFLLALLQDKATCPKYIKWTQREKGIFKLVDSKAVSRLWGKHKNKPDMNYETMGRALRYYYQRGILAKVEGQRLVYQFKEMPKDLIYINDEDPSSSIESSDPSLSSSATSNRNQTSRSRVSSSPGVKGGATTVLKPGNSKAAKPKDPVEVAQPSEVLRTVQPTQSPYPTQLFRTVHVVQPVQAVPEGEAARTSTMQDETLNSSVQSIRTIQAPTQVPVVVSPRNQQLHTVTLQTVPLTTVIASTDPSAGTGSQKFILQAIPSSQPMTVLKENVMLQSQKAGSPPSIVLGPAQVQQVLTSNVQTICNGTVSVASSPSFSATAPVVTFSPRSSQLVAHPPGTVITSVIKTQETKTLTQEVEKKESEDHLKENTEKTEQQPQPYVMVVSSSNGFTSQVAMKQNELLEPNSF
sequence,measurement,setting,value
TATAAC,binding signal,FLI1,"1.22 fold enrichment (6-mer frequency, TF over GST control)"
same,binding signal,ELK1,"1.21 fold enrichment (6-mer frequency, TF over GST control)"
same,binding signal,GABPA,"1.2 fold enrichment (6-mer frequency, TF over GST control)"
same,binding signal,ERG,"1.28 fold enrichment (6-mer frequency, TF over GST control)"
same,binding signal,ELF1,"1.29 fold enrichment (6-mer frequency, TF over GST control)"
same,binding signal,EHF,"1.15 fold enrichment (6-mer frequency, TF over GST control)"
same,binding signal,SPI1,"1.12 fold enrichment (6-mer frequency, TF over GST control)"
same,binding signal,SPIB,"1.39 fold enrichment (6-mer frequency, TF over GST control)"
same,binding signal,ELK3,"1.18 fold enrichment (6-mer frequency, TF over GST control)"
same,binding signal,FEV,"1.26 fold enrichment (6-mer frequency, TF over GST control)"
same,binding signal,ETV5,"1.2 fold enrichment (6-mer frequency, TF over GST control)"
same,binding signal,HSF1,"1.15 fold enrichment (6-mer frequency, TF over GST control)"
same,binding signal,SPIC,"1.2 fold enrichment (6-mer frequency, TF over GST control)"
same,binding signal,ELF4,"1.2 fold enrichment (6-mer frequency, TF over GST control)"
same,binding signal,ELK4,"1.17 fold enrichment (6-mer frequency, TF over GST control)"
same,binding signal,ETV2,"1.1 fold enrichment (6-mer frequency, TF over GST control)"
same,binding signal,ELF3,"1.25 fold enrichment (6-mer frequency, TF over GST control)"
same,binding signal,CRX,"1.43 fold enrichment (6-mer frequency, TF over GST control)"
same,binding signal,ETV1,"1.25 fold enrichment (6-mer frequency, TF over GST control)"
